ELG1 genotox: inducers of genotoxicity in HEK293T ELG1-luciferase cells. Potency, µM (top dose mostly 46 µM), for inactives: at the top dose activity change, positive = activation, most hits filed as activators. AID 504466. HEK293T ELG1-luciferase reporter, luminescence, 16 h. 330,000 tested, 1.3% active; note: % of control where 0% means no effect; nearly all actives have a fitted effect of over 60% in size
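DMSO vehicle served as control against compound-treated ELG1-luciferase HEK293T cells; exposure lasted 16 hr at 37 °C and 5% CO2, followed by ONE-Glo luminescence detection after 30 min.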
SMN2 splice enh: increases expression of the SMN2 splice variant | 210,000 tested, 2.8% active | HEK293 SMN2-luciferase splicing reporter, luminescence, 30-36 h | Potency, µM (doses to about 46.1 µM), for the others: at the top dose activity change, positive = activation, usual class: activators; note: % of control where 0% means no effect; nearly all actives have a fitted effect of over 55% in size
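qHTS luciferase splicing reporter: luminescence rises when SMN2 exon 7 is included in transfected HEK293 cells. Compound exposure lasted 30-36 h at 37C, with 4.5 mM final sodium butyrate as control, followed by a ONE-Glo read.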
NPC1 prom act: NPC1 promoter activation. Huh7 NPC1 promoter luciferase reporter, 24 h. Potency, µM (doses to about 9.22 µM), without a hit: at the top dose activation, hits mostly activators. 320,000 tested, 2.4% active; note: % of control where 0% means no effect; nearly all actives have a fitted effect of over 60% in size
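Quantitative HTS used a cell-based reporter: Huh7 cells stably bearing the NPC1 promoter upstream of luciferase were treated with compounds for 24 h, and promoter activation was read as luminescence.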
ELG1 DNA repair: ELG1-dependent DNA repair inhibition; HEK293T ELG1-luciferase reporter, luminescence, 16 h; DNA damage induced by 5-fluorouridine; Potency, µM (highest dose often 46.1 µM), for inactives: at the highest dose activity change, negative = inhibition, usual class: inhibitors; 330,000 tested, 2.3% active; note: % is set by controls: 0 for no effect and ±100 for the full control effect; nearly all actives have a fitted effect of over 55% in size
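Step one: seed 2,000 cells per well. Step two: pin-transfer compound or DMSO alongside 5-fluorouridine. Step three: incubate 16 hr, 37 °C, 5% CO2. Step four: add ONE-Glo, wait 30 min, read luminescence.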
FLuc modulator: inhibits or activates purified firefly luciferase, miR-21 counter-screen. 360,000 tested, 6.9% active. Potency, µM (doses to about 57.5 µM), for the others: top-dose activity change, negative = inhibition, hits mostly inhibitors. purified FLuc, Km substrates, luminescence inhibition. AID 588342;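 note: plate controls were vehicle for no effect and reference inhibitor for full effect; nearly all actives have a fitted effect of over 55% in size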
Target sequence (P08659 whole entry, looked up): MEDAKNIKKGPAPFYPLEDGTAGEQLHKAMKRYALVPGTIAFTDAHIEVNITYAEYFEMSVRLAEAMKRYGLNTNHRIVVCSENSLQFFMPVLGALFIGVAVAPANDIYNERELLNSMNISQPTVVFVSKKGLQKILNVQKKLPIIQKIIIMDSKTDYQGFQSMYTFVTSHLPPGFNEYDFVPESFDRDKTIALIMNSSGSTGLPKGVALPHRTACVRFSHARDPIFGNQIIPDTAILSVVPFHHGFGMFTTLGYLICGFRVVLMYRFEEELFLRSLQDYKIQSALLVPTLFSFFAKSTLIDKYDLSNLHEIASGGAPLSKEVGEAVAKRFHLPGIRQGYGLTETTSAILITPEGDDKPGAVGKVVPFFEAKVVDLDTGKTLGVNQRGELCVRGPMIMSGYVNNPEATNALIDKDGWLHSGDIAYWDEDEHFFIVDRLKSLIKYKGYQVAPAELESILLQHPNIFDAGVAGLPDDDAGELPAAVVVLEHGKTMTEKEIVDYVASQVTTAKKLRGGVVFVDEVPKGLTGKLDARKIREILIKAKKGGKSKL
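Biochemical qHTS of compounds, final roughly 60 µM downward over six points, against 10 nM purified firefly luciferase using Km concentrations of substrates (10 uM D-luciferin, 10 uM ATP) in Tris acetate pH 7.5 buffer; luminescence output.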
Rab9 promoter act: activators of Rab9 promoter; Huh7 Rab9 promoter-luciferase reporter, luminescence, 24 h; 320,000 tested, 2.8% active; Potency, µM (titrated, usually from 9.22 µM), for inactives: at the highest dose activation, negative = inhibition, most hits filed as activators; note: % of control where 0% means no effect; nearly all actives have a fitted effect of over 60% in size
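Cell-based reporter: Huh7 stable for Rab9 promoter-driven luciferase, plated in reduced-serum medium with 10% FBS at 1500 cells/well, compound-treated 24 h at 37 °C, luminescence read after 10 min reagent.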
Numbers without * were called inactive; ? = inconclusive; . = no result shown; [ ] = remark or other dose. The list is not random: actives were taken first. Their share in the collection is about 9.3%. Calls come from the whole dose curve; as a rule, active = well fitted curve in the direction sought with a large enough effect; inconclusive = small, poorly fitted or top-dose-only effect, or another doubt; inactive = no such curve, though single readings can be large; an effect the other way counts as inactive or inconclusive. Potency is the fitted concentration of half-maximal effect.

SMILES	ELG1 genotox	SMN2 splice enh	NPC1 prom act	ELG1 DNA repair	FLuc modulator	Rab9 promoter act
O=C(CSc1nnc(-c2ccco2)n1Cc1ccccc1)OC1CCCCC1	?	?	?	?	9.53µM*	3.16µM*
CN(C)S(=O)(=O)c1ccc(Cl)c(NC(=O)COC(=O)/C=C/c2cnc3ccccc3n2)c1	3.5%	.	1.1%	2.6%	10.7µM*	9.4%
C/C(=N\NC(=O)CNc1ccc(F)cc1)c1cc2ccccc2o1	-5.5%	-29.1%	0.6%	-17.2%	?	3.4%
COc1ccc(N2CCN(CCCNC(=O)c3ccc4nc(N5CCCCC5)sc4c3)CC2)cc1	.	0.794µM*	.	.	?	.
COc1ccc(-c2csc(N(C)C(=O)c3ccco3)n2)cc1	?	.	?	?	10.7µM*	3.98µM*
O=C(NC(=S)NN1CCOCC1)c1cc(Br)ccc1Cl	0.2%	.	.	28.9%	.	.
CCOC(=O)c1c(C)n(C)c2ccc(OCC(O)Cn3c(C)nc4ccccc43)cc12 (centres undefined)	-28.0%	-53.5%	-1.0%	11.6µM*	-1.0%	-11.0%
COc1cc(C2=NOC(C(=O)N3CCCCCC3)C2)cc(OC)c1OC (centres undefined)	1.0%	.	1.8%	7.31µM*	1.4%	-5.2%
CCn1cc(SCC(=O)N2CCOCC2)c2ccccc21	18.4µM*	?	?	?	?	?
Cc1ccc(C(=O)N/N=C\c2ccncc2)s1	?	.	21.0%	?	?	21.6%
Fc1ccc(C2=CC(c3ccc(F)cc3)n3c(nc4ccccc43)N2)cc1 (centres undefined)	.	.	.	.	10.7µM*	.
CC(=O)CSc1nc2ccc(Nc3nc(N4CCOCC4)nc(N4CCOCC4)n3)cc2s1	-7.8%	25.1µM*	-0.2%	?	-0.2%	-7.2%
CC(=O)c1cccc(OCc2cc(C(=O)N3CCSCC3)no2)c1	9.2µM*	.	?	?	10.7µM*	3.16µM*
COC(=O)c1sc2nc(-c3ccco3)ccc2c1N	?	6.31µM*	1.41µM*	?	0.379µM*	1.12µM*
COc1cccc(NC(=O)COC(=O)c2c(F)cccc2F)c1	2.5%	13.8%	-2.3%	12.9%	10.7µM*	-2.8%
Cc1cccc(N(CC(=O)NC2CCCC2)C(=O)c2csnn2)c1C	9.1%	.	1.0%	18.6%	0.0%	4.4%
Cc1ccc(-c2nnc3ccccc3c2C(=O)Nc2ccccc2F)cc1	.	.	.	.	-1.9%	.
Cc1ccc2c(c1)cc1c(=O)[nH]ncn12	?	-5.4%	?	?	21.3µM*	?
CCn1nc(C)c(/C=N\NC(=O)c2cccc(OC)c2)c1C	3.8%	-17.2%	-3.9%	15.7%	?	-4.4%
O=C(COc1ccc(NS(=O)(=O)c2ccc(F)cc2)cc1)N1CCOCC1	-0.9%	.	-1.1%	16.1%	6.5%	-0.5%
C[n+]1cc[nH]c1SCC(=O)c1ccc(Cl)cc1	?	?	24.5%	0.0%	.	?
COc1cc(/C=N/NC(=O)c2cccs2)ccc1O	20.6µM*	.	29.2%	?	10.7µM*	?
O=C(N/N=C/c1ccc2c(c1)OCO2)c1cc(-c2ccc(F)cc2)nc2ccccc12	1.3%	-20.9%	-3.2%	-1.2%	5.36µM*	-3.8%
O=C(Nc1ccc2c(c1)OCO2)c1ccc(Br)s1	1.84µM*	12.6µM*	1.78µM*	?	3.38µM*	1.58µM*
COCCn1c(C)cc(C(=O)CN2C(=O)NC3(CCCCCC3)C2=O)c1C	?	.	2.51µM*	?	10.7µM*	2µM*
CC(C)c1nc(C(=O)N2CCCC(N3CCN(c4cccc(Cl)c4)CC3)C2)cs1 (centres undefined)	-6.7%	.	-4.1%	?	0.3%	3.3%
COc1ccc(/C=C/C(=O)c2ccncc2)c2ccccc12	-3.6%	-56.7%	1.5%	3.6%	?	-5.3%

Assay outcomes from PubChem BioAssay.
